Screening results from PubChem.
Sampled rows, rich in hits. Any-hit rate of the full collection: about 18%.
KAT2A inh: qHTS Assay for Inhibitors of GCN5L2. actives 0.21% (n = 390,000). GCN5L2 HAT assay, ThioGlo1 CoA-SH fluorescence. Histone acetyltransferase KAT2A (Homo sapiens), Q92830. Potency, µM (doses to about 58.9 µM), for the others: top-dose activity change, negative = inhibition, usual class: inhibitors
Target sequence (Q92830 whole entry, looked up): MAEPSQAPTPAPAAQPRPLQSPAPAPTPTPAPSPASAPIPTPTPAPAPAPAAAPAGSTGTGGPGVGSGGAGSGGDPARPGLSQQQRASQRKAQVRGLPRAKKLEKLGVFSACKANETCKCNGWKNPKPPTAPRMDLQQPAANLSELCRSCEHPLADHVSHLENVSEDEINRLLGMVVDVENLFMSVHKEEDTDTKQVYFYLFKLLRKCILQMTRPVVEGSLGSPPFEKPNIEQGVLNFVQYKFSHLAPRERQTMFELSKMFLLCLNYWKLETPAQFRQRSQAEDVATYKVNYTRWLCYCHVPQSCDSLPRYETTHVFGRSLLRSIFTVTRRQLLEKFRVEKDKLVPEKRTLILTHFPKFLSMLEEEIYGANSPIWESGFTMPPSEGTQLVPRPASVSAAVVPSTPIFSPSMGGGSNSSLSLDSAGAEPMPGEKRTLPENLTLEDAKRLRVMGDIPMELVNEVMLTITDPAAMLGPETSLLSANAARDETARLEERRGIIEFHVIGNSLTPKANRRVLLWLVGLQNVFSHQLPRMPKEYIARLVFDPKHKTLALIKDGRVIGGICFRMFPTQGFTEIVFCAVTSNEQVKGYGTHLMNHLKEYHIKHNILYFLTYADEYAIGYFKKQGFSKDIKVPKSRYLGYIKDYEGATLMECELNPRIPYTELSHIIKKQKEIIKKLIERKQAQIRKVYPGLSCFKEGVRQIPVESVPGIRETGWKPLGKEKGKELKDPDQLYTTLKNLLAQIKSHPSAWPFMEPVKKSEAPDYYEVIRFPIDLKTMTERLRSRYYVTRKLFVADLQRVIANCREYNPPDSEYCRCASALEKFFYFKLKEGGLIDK
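qHTS, 1536-well. 20nM enzyme, pH 7.5 HEPES/EDTA/Tween-20 buffer; 15 min compound preinc., RT. Start: 75uM H3(1-25), 70uM AcCoA, 50uM ThioGlo1. Read Ex340/Em540 at t=0 (autofluorescence flag) and t=20 min.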
TDP1 cell CPT: qHTS for Inhibitors of human tyrosyl-DNA phosphodiesterase 1 (TDP1): qHTS in cells in presence of CPT. chicken DT40 Tdp1-/-;hTDP1 cells + 20 nM CPT, ATP luminescence, 48 h. Potency, µM (top dose mostly 46.2 µM), inactives show top-dose activity change, negative = growth inhibition, most hits filed as inhibitors. actives 12% (n = 420,000). AID 686979, 2013; also: nearly all actives have a fitted effect of over 55% in size
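Chicken DT40 Tdp1-/- cells complemented with human TDP1, 400 cells/well, exposed to compounds plus 20 nM camptothecin for at least 48 h at 37 C; viability read as ATP content by CellTiter-Glo luminescence.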
TDP1 block: qHTS Assay for Inhibitors of Tyrosyl-DNA Phosphodiesterase (TDP1); Tyrosyl-DNA phosphodiesterase 1 (Homo sapiens), Q9NUW8; recombinant TDP1, AlphaScreen DNA substrate cleavage; Potency, µM (highest dose often 130 µM), for the others: top-dose activity change, negative = inhibition, actives largely listed as inhibitors; actives 0.28% (n = 350,000); also: nearly all actives have a fitted effect of over 40% in size
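Compounds were preincubated with Tdp1 (1 nM final) for 15 min at room temperature before substrate (15 nM final) started a 5 min reaction; beads (10 ug/ml final) were then added for 10 min before AlphaScreen detection.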
VDR inhibitor: Inhibitors of the vitamin D receptor (VDR): qHTS; Vitamin D3 receptor (Homo sapiens), P11473; VDR-SRC2-3 peptide fluorescence polarization, 2 h; Potency, µM, without a hit: max response, negative = inhibition, hits mostly inhibitors; actives 0.93% (n = 400,000); AID 504847, 2011
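Two reagent solutions held at 4 deg C in the dark were dispensed, compounds pinned at 23 nl, and the mixture incubated 2 h at room temperature. Read-out: fluorescence polarization of VDR–SRC2-3 peptide binding.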
TDP1 cell noCPT: qHTS for Inhibitors of human tyrosyl-DNA phosphodiesterase 1 (TDP1): qHTS in cells in absence of CPT; DT40 Tdp1-/- hTDP1 cells, no CPT, ATP luminescence, 48 h; Potency, µM (highest dose often 46.2 µM), without a hit: top-dose activity change, negative = growth inhibition, hits mostly inhibitors; actives 15% (n = 420,000); also: nearly all actives have a fitted effect of over 55% in size
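Chicken DT40 Tdp1-/- cells stably complemented with human TDP1 were seeded at 400 cells/well with DMSO in place of 20 nM camptothecin. After compound pinning, cells grew at least 48 hr at 37 °C; viability read by CellTiter-Glo luminescence.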
PLK1 PBD block: qHTS for Inhibitors of PLK1-PDB (polo-like kinase 1 - polo-box domain): Primary Screen; Potency, µM, for inactives: max response, negative = inhibition, hits mostly inhibitors; Serine/threonine-protein kinase PLK1 (Homo sapiens), P53350; actives 2.8% (n = 360,000); Plk1 PBD binding of FITC phosphopeptide, fluorescence polarization; also: series mostly up to about 57 µM; nearly all actives have a fitted effect of over 65% in size
An asterisk follows results filed as active; ? = inconclusive; · = not tested or not shown; [ ] = dose if it differs, or a comment. Calls follow the shape of the dose curve; as a rule, active = well fitted curve in the direction sought with a large enough effect; inconclusive = small, poorly fitted or top-dose-only effect, or another doubt; inactive = no such curve, though single readings can be large; an effect the other way counts as inactive or inconclusive. % is scaled to controls: 0 for no effect and ±100 for the full control effect; potency is read from the fitted curve at half-maximal effect.

SMILES	KAT2A inh	TDP1 cell CPT	TDP1 block	VDR inhibitor	TDP1 cell noCPT	PLK1 PBD block
Cc1ccc(C)c(C(=O)Nc2nc3ccccc3[nH]2)c1	-0.2%	?	4.8%[0.0935 µM]	-17.1%	2.31µM*	1.0%
CCCCC(CC)CNC(=O)c1ccc2c(=O)n(CCOC)c(=O)[nH]c2c1 (stereo not given)	-2.0%	?	2.9%	-0.7%	?	·
COc1ccc(NS(=O)(=O)c2ccc(NC(=O)c3ccc(CN4CCOCC4)cc3)cc2)cc1	-1.3%	18.4µM*	11.1%	12.4%	23.1µM*	-1.1%
CC(=O)c1c(C)[nH]c(C(=O)CSc2nnc(NC3CC3)s2)c1C	-17.7%	?	0.6%	-15.7%	14.6µM*	-4.0%
CN1c2ccsc2C(O)=C(C(=S)Nc2ccccc2)S1(=O)=O	-8.3%	14.6µM*	-2.0%	?	23.1µM*	21.2µM*
CC(C)CN(C(=O)CSc1nc2ccccc2o1)c1c(N)n(Cc2ccccc2)c(=O)[nH]c1=O	-1.0%	18.4µM*	0.9%	-14.5%	20.6µM*	-12.7%
COC(=O)C(C(=O)OC)[C@@H]1O[C@@]23COC=C[C@]2(C)[C@H]3c2ccccc21	·	·	8.7%	-7.3%	·	·
Nc1nc2ccccc2[nH]1	-6.8%	16.7%	15.5%	-7.4%	9.4%	-2.5%
O=C(COc1ccccc1)Nc1cccc(-c2cn3cccnc3n2)c1	-6.4%	20.6µM*	2.3%	-4.0%	?	-8.4%
CCN(CC)c1ccc(C(=O)NCc2nc3cccnc3n2Cc2ccc(C)cc2)cc1	-12.9%	18.4µM*	9.9%	4.8%	14.6µM*	·
CNC(=O)c1c(NC(=O)CS(=O)(=O)c2ccccc2)sc(C)c1C	-21.0%	-9.0%	·	-24.1%	-27.5%	-9.7%
Cn1c(N)c(C(=O)COC(=O)COc2ccc(Cl)cc2Cl)c(=O)n(C)c1=O	-13.0%	-22.9%	-2.3%	-5.9%	-8.5%	3.9%
O=C(Nc1ccc2c(c1)OCO2)c1ccc(Cl)cc1Cl	-25.8%	-10.6%	4.6%	-4.0%	-3.5%	-1.8%
O=C(NCCc1ccccc1)C(=O)NCCC1CCCCN1S(=O)(=O)c1cccs1 (stereo not given)	0.6%	?	0.2%	0.6%	?	3.7%
N#Cc1c(SCC(N)=O)nsc1SCc1ccc(Cl)cc1	0.9%	-9.7%	6.6%	5.0%	-22.4%	-1.5%
COc1ccc(CNc2nc(-c3ccccc3OC)nc3ccccc23)c(OC)c1	-17.8%	23.1µM*	3.6%	-3.2%	9.2µM*	·
COc1ccc(N2CCN(C(c3ccccc3)c3nnnn3C(C)C)CC2)cc1 (stereo not given)	·	?	·	-9.6%	?	·
CC(=O)Nc1ccc(NC(=O)CCS(=O)(=O)c2ccc3c(c2)CC(=O)N3C)cc1	0.8%	-1.8%	2.6%	-1.2%	-9.2%	·
CCOc1ccc(NC(=O)Nc2nnc(N3CCCCC3C)s2)cc1 (stereo not given)	-5.3%	23.1µM*	8.6%	7.2%	23.1µM*	·
CSc1ccc2c(c1)N(CCC1CCCCN1C)c1ccccc1S2 (stereo not given)	-7.2%	14.6µM*	11.6%	-12.7%	16.4µM*	-6.7%
CN1c2c(nc(N)[nH]c2=O)NCC1CNc1ccc(C(=O)NC(CCC(=O)O)C(=O)O)cc1 (stereo not given)	0.3%	5.2%	·	-0.8%	?	·
Cc1ccc(CNC(=O)C2CCCN(S(=O)(=O)c3cn(C)cn3)C2)cc1 (stereo not given)	-11.6%	17.2%	3.8%	5.0%	-5.5%	·
Cc1ccnc(NC2c3ccccc3C(=O)N2Cc2ccccc2Cl)c1 (stereo not given)	-8.7%	?	7.9%	-1.9%	25.9µM*	1.0%
CCN(CC)CCn1c2c(c(SCC(=O)Nc3nccs3)nc1=O)CCCC2	-0.8%	1.8%	0.0%	-15.4%	-6.1%	-9.8%
COc1cc(NS(=O)(=O)c2ccc(NC(=S)NC(=O)/C=C/c3ccc(F)cc3)cc2)ncn1	?	-20.7%	2.7%	-9.8%	-5.6%	?
SMILES	KAT2A inh	TDP1 cell CPT	TDP1 block	VDR inhibitor	TDP1 cell noCPT	PLK1 PBD block
Cc1cccc2c1-c1sc(C(=O)NCCCN3CCN(c4ccccc4F)CC3)cc1CO2	-13.6%	?	2.0%	0.3%	6.51µM*	·
CC(C)(C)OC(=O)C[C@@H]1C/C=C\C[C@H](CC(=O)N(CCO)Cc2ccccc2)C(=O)NC[C@H](c2ccccc2)OC1=O	-3.6%	?	0.2%	16.2%	?	-9.0%
COc1cc(Cl)c(C)cc1NC(=O)c1cc2c(s1)-c1c(C)cccc1OC2	-4.8%	-15.4%	0.0%	9.5%	?	·
CC(=O)Nc1ccc(NS(=O)(=O)c2ccc3ccccc3c2)cc1	-6.6%	?	0.0%	?	?	7.52µM*
CCc1nc2ccc(C(=O)N(CC)CCN(C)C)cn2c1N(C)Cc1nccs1	·	-4.7%	·	·	-1.7%	-6.7%
CC(C)Oc1ccc(CN2CCC2(C)C(=O)Nc2ccc(Cl)c(Cl)c2)cc1 (stereo not given)	·	?	·	·	?	3.6%
CCCCNC(=O)C[C@@H]1C[C@@]2(C(=O)OCC)CCCC=C2N(Cc2ccc3c(c2)OCO3)C1=O	·	?	·	·	20.6µM*	1.8%
NC(=O)c1ccc(NC(=O)COC(=O)c2c[nH]c3ccccc23)cc1	-6.4%	-24.4%	-8.4%	-7.4%	-17.9%	-13.5%
COc1cccc(CNCCSc2nnnn2C)c1OCc1ccc(F)cc1	-3.8%	?	3.2%	9.6%	20.6µM*	·
Clc1cccc(-c2noc3ncnc(Nc4ccc5c(c4)OCO5)c23)c1	-7.1%	-28.1%	·	-0.1%	?	-10.6%
O=c1c(CCc2ccccc2)nc2cncnc2n1Cc1ccccc1	-14.3%	?	·	?	-28.4%	·
CCOC(=O)[C@]12CCC=C1N(Cc1ccccc1)C(=O)[C@H](CC(=O)NCc1cccc(C(F)(F)F)c1)C2	·	?	·	·	23.1µM*	-9.2%
CCc1ccc(NC(=O)CN2C(=O)C3(SCC(=O)N3c3ccccc3)c3ccccc32)cc1 (stereo not given)	-3.8%	20.6µM*	0.0%	10.2%	?	·
Cc1ccc(CNC(=O)C2CCN(S(=O)(=O)c3ccc(F)cc3)CC2)cc1	-3.7%	-20.5%	·	-29.8%	-23.2%	·
CCc1nc2ccc(C(=O)Nc3cc(-c4ccccc4)ccc3OC)cn2c1N(C)C(=O)c1cccc(OC)c1	·	?	·	·	18.4µM*	8.2%
COc1ccc(C2Nc3ccccc3-n3c(-c4ccccc4)c4c(=O)n(C)c(=O)n(C)c4c32)cc1 (stereo not given)	-12.9%	16.4µM*	8.6%	15.5%	?	·
COc1cc2nc(CC(O)c3nc4cc(OC)c(OC)cc4[nH]3)[nH]c2cc1OC (stereo not given)	·	7.08µM*	·	·	6.31µM*	·
